# Source: PubChem (National Center for Advancing Translational Sciences (NCATS))
# Hits are enriched below; roughly 19% of the tested compounds scored in any of these assays.
# DT40 TDP1 CPT = qHTS for Inhibitors of human tyrosyl-DNA phosphodiesterase 1 (TDP1): qHTS in cells in presence of CPT. chicken DT40 Tdp1-/-;hTDP1 cells + 20 nM CPT, ATP luminescence, 48 h. Potency, µM (series often up to 46.2 µM), for inactives: top-dose activity change, negative = growth inhibition, usual class: inhibitors. hit rate 12% among 420,000. AID 686979, 2013; further: potency means the concentration at half of the fitted maximal effect; nearly all actives have a fitted effect of over 55% in size
#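 Chicken DT40 Tdp1-/- cells complemented with human TDP1, 400 cells/well, exposed to compounds plus 20 nM camptothecin for at least 48 h at 37 C; viability read as ATP content by CellTiter-Glo luminescence.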
# IL-1B inflam inh = qHTS for Inhibitors of Inflammasome Signaling: IL-1-beta AlphaLISA Primary Screen; activity change, % at 57.5 µM; AID 743279, 2014; THP-1 LPS/ATP IL-1B secretion, AlphaLISA, 16 h; stronger effect = lower value; hit rate 4.7% among 360,000; in the data active means activity change below about -50%; inconclusive means mostly about -30% to -49%
#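 Secreted IL-1B measured by AlphaLISA bead assay after 16 h compound exposure of THP-1 cells; compounds (final up to 57.5 uM) added 1 h before LPS (250 ng/mL) and ATP (1.25 mM) stimulation; lower signal means less secretion.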
# HT1080 IDH1KD tx = qHTS for induction of synthetic lethality in tumor cells producing 2HG: qHTS for the HT-1080-IDH1KD cell line; Potency, µM (titrated, usually from 46.1 µM), for the others: at the highest dose activity, negative = toxicity, usual class: cytotoxic; hit rate 2% among 360,000; HT-1080 IDH1 knockdown viability, ATP luminescence, 48 h; AID 686971, 2013;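 further: potency means the concentration at half of the fitted maximal effect; 0% = DMSO wells and -100% = cell-free medium wells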
#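 Luminescent ATP read-out (CellTiter-Glo, 10 min at room temperature) after 48 h compound exposure at 37 °C gave viability of IDH1-knockdown HT-1080 cells. Activity was normalised to DMSO and cell-free wells, then fitted as concentration-response curves.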
# ELG1 DNA repair = qHTS screen for small molecules that inhibit ELG1-dependent DNA repair in human embryonic kidney (HEK293T) cells expressing luciferase-tagged ELG1. Potency, µM (series often up to 46.1 µM), without a hit: top-dose activity change, negative = inhibition, hits mostly inhibitors. HEK293T ELG1-luciferase reporter, luminescence, 16 h; DNA damage induced by 5-fluorouridine. hit rate 2.3% among 330,000; further: potency means the concentration at half of the fitted maximal effect; nearly all actives have a fitted effect of over 55% in size
#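 In this reporter screen, reduction of luminescence relative to DMSO vehicle indicated activity. Compounds and 5-fluorouridine were added together to 2,000 cells per well, incubated for 16 hr at 37 °C, then developed with ONE-Glo.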
# DT40 TDP1 no CPT = qHTS for Inhibitors of human tyrosyl-DNA phosphodiesterase 1 (TDP1): qHTS in cells in absence of CPT. Potency, µM (titrated, usually from 46.2 µM), without a hit: at the top dose activity change, negative = growth inhibition, usual class: inhibitors. DT40 Tdp1-/- hTDP1 cells, no CPT, ATP luminescence, 48 h. hit rate 15% among 420,000. AID 686978, 2013; further: potency means the concentration at half of the fitted maximal effect; nearly all actives have a fitted effect of over 55% in size
#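 Chicken DT40 Tdp1-/- cells stably complemented with human TDP1 were seeded at 400 cells/well with DMSO in place of 20 nM camptothecin. After compound pinning, cells grew at least 48 hr at 37 °C; viability read by CellTiter-Glo luminescence.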
# HT1080NT lethal = qHTS for induction of synthetic lethality in tumor cells producing 2HG: qHTS for the HT-1080-NT fibrosarcoma cell line | HT-1080-NT fibrosarcoma viability, CellTiter-Glo ATP luminescence, 48 h | Potency, µM (series often up to 46.1 µM), for the others: at the highest dose activity, negative = less viability, most hits filed as cytotoxic | hit rate 1.6% among 360,000 | AID 686970, 2013;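 further: NT is the 2HG producing partner of a matched IDH1 knockdown line; potency means the concentration at half of the fitted maximal effect; 0% = DMSO-treated cells and -100% = media-only wells without cells; nearly all actives have a fitted effect of over 55% in size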
#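 Read-out is CellTiter-Glo luminescence after 10 minutes at room temperature, following 48 hours' compound treatment of HT-1080-NT cells (750 cells/well, RPMI, 5% FBS, 37 degrees C).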
# * hit, by the source's call; i = inactive; ? = inconclusive; nt = not tested or not shown; [ ] = another dose, or the depositor's remark. Unless noted, the call rests on the fitted dose curve; in most records, active means well fitted curve in the direction sought with a large enough effect; inconclusive means small, poorly fitted or top-dose-only effect, or another doubt; inactive means no such curve, though single readings can be large; an effect the other way counts as inactive or inconclusive. Unless noted, on the % scale 0 is the no-effect control and ±100 the full control effect.
SMILES,DT40 TDP1 CPT,IL-1B inflam inh,HT1080 IDH1KD tx,ELG1 DNA repair,DT40 TDP1 no CPT,HT1080NT lethal
CC(C)NC(=O)C1(C)CCN1Cc1ccc(-c2ccccc2)cc1 (configuration not stated),11.6µM*,-8.1,?,nt,8.2µM*,?
COc1ccc(C(=O)CCN2CCN(c3ccccc3F)CC2)cc1,4.61µM*,0.0,?,?,3.66µM*,?
COc1ccc(S(=O)(=O)Nc2ccc(-n3cnnn3)cc2)cc1Br,?,-7.3,-10.6%,-8.2%,-23.1%,-0.1%
COc1ccc(-c2nc3ccc(Br)cn3c2Cc2ccsc2)cc1OC,?,1.2,-18.8%,nt,?,-17.9%
O=C(NC1CCCCC1)C(c1ccccc1)n1c(=O)c(-c2cc3ccccc3[nH]2)nc2ccccc21 (configuration not stated),?,-68.8*,?,nt,?,-26.8%
COc1ccc(C(=O)NC2CC2)cc1OC1CCN(Cc2ccccc2)CC1,2.5%,i,8.0%,-4.3%,5.3%,0.7%
NNC(=O)c1ccc(COc2ccc3c(c2)CCC3)cc1,-29.4%,?,-13.9%,?,?,-27.6%
Cc1ccc2cc3c(=O)n(C)cc(C=O)c3nc2c1,-1.3%,43.7,16.3%,nt,5.0%,-1.6%
Cc1cccc(C)c1NC(=O)C(c1ccccc1)N1CCN(c2ccc(C(F)(F)F)cn2)CC1 (configuration not stated),23.1µM*,0.0,0.1%,nt,?,3.1%
Cc1ccc(OC(=O)c2ccc([N+](=O)[O-])cc2Cl)cn1,-3.9%,-6.2,0.5%,-4.4%,0.3%,3.6%
CCN(CC)CCOc1ccc(-c2nc3cc(Cl)ccc3s2)cc1,4.73µM*,nt,nt,nt,4.73µM*,nt
COc1ccc(N2C(=O)C(Cl)=C(Nc3c(C)n(C)n(-c4ccccc4)c3=O)C2=O)cc1,2.59µM*,-13.2,-1.0%,9.3%,5.8µM*,1.3%
O=C(NCc1ccc(F)cc1)C(=O)Nc1ccc2nc3n(c(=O)c2c1)CCCCC3,5.7%,nt,nt,nt,-7.2%,nt
Cc1ccc2c(c1)cc1c(=O)n(CC(=O)NCCN3CCCC3)nc(C)n12,-19.7%,-9.8,9.4%,?,-23.2%,1.4%
CC(=O)c1c(C)[nH]c(C(=O)CN2CCN(S(=O)(=O)c3ccccc3[N+](=O)[O-])CC2)c1C,20.6µM*,-7.0,-1.1%,?,13µM*,-1.0%
COc1cccc(CNn2cnnc2)c1OCc1ccc(F)cc1,-6.6%,0.0,14.9%,7.5%,-2.7%,9.0%
C[C@@H](O)[C@H]1C(=O)N2C(C(=O)O)=C([C@H]3CCCO3)S[C@H]12,11.4%,nt,nt,nt,4.4%,nt
CC(=O)NCCCc1ccc(C(=O)COC(=O)CNC(=O)c2ccc3ccccc3c2)cc1,-0.5%,nt,nt,nt,2.8%,nt
NC(=O)c1ccccc1N/C=C/C(=O)c1ccc(F)cc1,?,-5.5,-24.3%,?,14.6µM*,-27.6%
CC1(OC(=O)CCc2ccccc2)C(=O)C=C2C=C(c3ccc(C#N)cc3)N(Cc3ccccc3)C=C2C1=O (configuration not stated),18.4µM*,4.5,?,-8.7%,?,-2.6%
COc1ccc(COc2cc(-c3cccc(OC)c3)nc3ccc(NC(=O)c4ccc(N(C)C)cc4)cc23)cc1,3.66µM*,65.7,6.51µM*,?,3.66µM*,?
CCOC(=O)c1c(C)nn(-c2ccc(NC(=O)c3c(C)noc3C)cc2)c1C,?,-14.4,-1.9%,?,?,-15.0%
Nc1nc2ccccc2n1S(=O)(=O)c1ccc(Cl)cc1,?,-15.9,-6.5%,nt,?,-9.3%
CCCCNc1c(-c2ccc(-c3cccc(Cl)c3)cc2)nc2ccccn12,?,-26.1,?,?,?,?
CC(C)(C)c1cc(=O)n(-c2ccccc2)[nH]1,25.9µM*,-97.5*,?,?,?,?
